RE007 growth inh: qHTS Assay for Inhibitors of the HIV-1 protein Vpr. S. pombe RE007 Vpr strain, BacTiter-Glo ATP luminescence, 24 h. Potency, µM (highest dose often 92.2 µM), most hits filed as inhibitors. 360,000 tested, 0.21% active; active = well fitted falling curve with a large enough effect; inconclusive = small, poorly fitted or top-dose-only effect; inactive = no such curve, though single readings can be large or run the other way; also: nearly all actives have a fitted effect of over 50% in size
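Fission yeast strain RE007, carrying one chromosomally integrated HIV-1 vpr copy, was seeded at OD 0.01 in PMG+AL medium with 23 nL pinned compound. After 24 h at 30 °C and 99% humidity, viability was read by BacTiter-Glo luminescence.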
LmPK inh: qHTS Assay for Inhibitors of Leishmania Mexicana Pyruvate Kinase (LmPK). Q27686. purified LmPK, Kinase-Glo ATP luminescence, 1 h. Potency, µM (doses to about 57.5 µM), most hits filed as inhibitors. 290,000 tested, 0.37% active
Target sequence (Q27686 whole entry, looked up): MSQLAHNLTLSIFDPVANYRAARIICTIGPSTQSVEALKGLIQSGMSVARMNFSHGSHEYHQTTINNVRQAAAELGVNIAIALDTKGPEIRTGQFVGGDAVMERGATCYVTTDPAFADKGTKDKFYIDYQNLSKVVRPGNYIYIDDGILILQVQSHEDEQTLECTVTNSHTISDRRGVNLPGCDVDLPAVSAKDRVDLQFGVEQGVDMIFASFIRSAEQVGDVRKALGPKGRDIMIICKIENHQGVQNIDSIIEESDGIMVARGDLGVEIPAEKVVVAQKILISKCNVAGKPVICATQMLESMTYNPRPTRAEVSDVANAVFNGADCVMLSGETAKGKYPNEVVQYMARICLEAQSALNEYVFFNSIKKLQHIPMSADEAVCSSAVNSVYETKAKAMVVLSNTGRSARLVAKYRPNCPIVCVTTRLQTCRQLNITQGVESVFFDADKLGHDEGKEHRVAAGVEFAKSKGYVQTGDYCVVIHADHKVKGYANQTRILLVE
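In 50 mM imidazole pH 7.2 with 7 mM MgCl2, LmPK (0.1 nM) turned over PEP (0.5 mM) and ADP (0.1 mM) for 1 h at room temperature. Luciferase read-out of ATP.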
Giardia FBPA inh: qHTS Assay for Inhibitors of Fructose-1,6-bisphosphate Aldolase from Giardia Lamblia | A8B2U2 | purified Giardia FBPA | Potency, µM (doses to about 59.6 µM), hits mostly inhibitors | 290,000 tested, 0.71% active | AID 2451, 2010; also: nearly all actives have a fitted effect of over 55% in size
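40 nM FBPA preincubated 10 min at RT with compound (up to 57.5 uM final), then substrate plus GAPDH/TPI/NAD/arsenate coupling and diaphorase/resazurin added. Fluorescence read after 20 min at RT, 525/598 nm.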
Shiga inhibitor: A qHTS for Small Molecule Inhibitors of Shiga Toxin; 290,000 tested, 9.2% active; inhibition, % at 38.7 µM; Vero cells, Shiga toxin protein synthesis inhibition reporter; AID 2315, 2010; in the data active = inhibition mostly above about 28%, no sharp cut-off; inactive = mostly below about 43%
Cycloheximide cs: Cycloheximide Counterscreen for Small Molecule Inhibitors of Shiga Toxin | cell reporter, cycloheximide protein synthesis inhibition counterscreen | max response, % | 300,000 tested, 12% active; in the data active = max response mostly above about 13%, no sharp cut-off; inactive = mostly below about 14%; also: read at 38.3 µM for the half of the compounds with a filed dose
TbPYK inhibitor: qHTS of Trypanosoma Brucei Inhibitors; pyruvate kinase (Trypanosoma brucei), Q57TT1; TbPYK enzyme, Kinase-Glo Plus ATP luminescence, 45 min; Potency, µM (highest dose often 76.8 µM), usual class: inhibitors; 410,000 tested, 0.12% active; also: nearly all actives have a fitted effect of over 50% in size
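Readout: single end-point luminescence (Kinase-Glo Plus, 10 min). Reaction conditions were TbPYK/substrate plus 130 uM ADP, 45 min at RT, pH 7.2 TEA buffer. No-enzyme wells served as controls, and data were normalized before concentration-response fitting.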
Numbers stand for hits; – = inactive; ? = inconclusive; · = no result given; [ ] = remark or other dose. This excerpt belongs to a sample that is enriched for hits. Unless noted, calls follow the shape of the dose curve; as a rule, active = well fitted curve in the direction sought with a large enough effect; inconclusive = small, poorly fitted or top-dose-only effect, or another doubt; inactive = no such curve, though single readings can be large; an effect the other way counts as inactive or inconclusive.

SMILES | RE007 growth inh | LmPK inh | Giardia FBPA inh | Shiga inhibitor | Cycloheximide cs | TbPYK inhibitor
COC(=O)[C@@H](NC(=O)N1CCc2nc(-c3ccccc3)c3c(c2C1)CO[C@@H](C)C3)C(C)C | · | –[11.5 µM] | –[12.9 µM] | · | · | ·
O=C(Nc1nc(-c2cc(Cl)sc2Cl)cs1)c1cccs1 | – | – | – | – | 11.4 | –
Cc1cc(C(=O)COC(=O)c2ccc3c(c2)OCO3)c(C)n1Cc1cccs1 | – | – | – | 128 | 54 | –
CCC(C)C(=O)Nc1nnc(-c2cccs2)s1 (stereo not drawn) | – | – | – | 59 | 64 | –
COc1cc(Cl)c(C)cc1NC(=O)CCc1nc2cccnc2n1-c1ccccc1 | · | · | · | · | · | –
COC(=O)CC1C(C)(C)C(OC(C)=O)C2[C@H](OC(C)=O)[C@]34O[C@]2(O)[C@]1(C)C3CC[C@]1(C)C4=CC(=O)OC1c1ccoc1 (stereo partly drawn) | · | · | – | · | · | ·
COc1ccccc1NC(=O)Nc1ccncc1 | – | – | – | – | – | –
COc1ccc(C(=O)Nc2ccccc2C(=O)NC(Cc2ccc(O)cc2)C(=O)NNC(=O)c2ccc(C)cc2)cc1 (stereo not drawn) | – | – | – | – | – | –
COc1ccc(C(=O)NNC(=O)c2cccc(F)c2)cc1 | – | – | ? | 68 | 26 | –
CSc1ccc(/C=N/n2c(C)nc3ccccc3c2=O)cc1 | – | – | – | – | 23 | –
CCN1CCN(C(=O)c2cc3cc4cc(OC)ccc4nc3s2)CC1 | – | – | – | 25 | 12 | –
NS(=O)(=O)c1ccc(Nc2nc(-c3ccc(O)cc3)cs2)cc1 | – | – | – | – | – | –
Cc1ccc(N=Cc2nc(-c3ccco3)oc2O)cc1 | – | – | – | 100.6 | 29.4 | –
COC(=O)Cc1nc(Nc2ccccc2)sc1C | – | – | – | – | 11.6 | –
Cc1ccc(/C([O-])=C(/C(=S)Nc2ccc(SC(F)F)cc2)[n+]2ccccc2)cc1[N+](=O)[O-] | – | – | ? | – | – | –
CCCn1nnc(NC(=O)COc2ccc(Cl)cc2)n1 | – | – | – | – | – | –
CS(=O)(=O)c1ccc(Cl)c(NC(=O)COC(=O)c2c(Cl)cccc2Cl)c1 | – | – | – | – | – | –
COc1cc2c(cc1NCc1ccc3c(c1)OCO3)oc1ccccc12 | – | – | – | 68 | 37 | –
CCn1c(SCC(=O)NCc2ccco2)nnc1C1CCCC1 | – | – | – | – | – | –
CC(C)(C)C(=O)NNC(=O)CCCOc1ccc(Cl)cc1Cl | – | – | – | – | – | –
Cc1ccc(NC(=O)C(C)Sc2nc(=O)cc(N)n2-c2cccc(C)c2)cc1 (stereo not drawn) | · | · | · | · | · | –
